Reference: ChEMBL document CHEMBL1157539, “Thousands of chemical starting points for antimalarial lead identification” (Nature, 2010)
Values joined by “and” are separate entries in the source; they are usually repeats but may differ in a detail not shown here. Identical values can stand only once. The campaign covered roughly 13,000 compounds. Fewer than 10 showed an effect of 50% or more. Not all results are given here.

Each molecule was assayed on Plasmodium falciparum (assay: GSK_TCMDC: Inhibition of Plasmodium falciparum 3D7 LDH activity, using an LDH reporter assay. Test compounds present at 2uM).
Assay type: functional, organism-based

Row | Structure (SMILES) | inhibition
1 | c1ccc(-c2ccc(-c3csc(Nc4ccncc4)n3)cc2)cc1 | 3%
2 | Cc1ccc2nc(C)cc(N/N=C/c3ccc([N+](=O)[O-])o3)c2c1 | 0%
3 | O=C(Nc1ccsc1)Nc1cccc(-c2cccc(-c3nc4cc(F)ccc4[nH]3)c2)c1 | 2%
4 | OCC(c1ccccc1)n1c(COc2ccc(Cl)cc2)nc2c(OCCCN3CCCCC3)cccc21 (centres undefined) | 0%
5 | CCN1CCC(N(Cc2ccc(-c3ccc(C(F)(F)F)cc3)cc2)C(=O)Cn2c(CCc3cccc(F)c3F)cc(=O)c3c2CCCC3)CC1 | 0%
6 | COc1ccc2c(NN=Cc3cccc(F)c3)ccnc2c1 | 0%
7 | N#Cc1ccc(N2CCN(Cc3cccc(-c4ccc(-c5nc6cc(C(F)(F)F)ccc6[nH]5)cc4)c3)CC2)nc1 | 0%
8 | Nc1nc(N)c2c(ccc3[nH]c(-c4ccccc4Cl)nc32)n1 | 0%
9 | C=CCc1cccc(OC)c1OCCCON1C(=N)N=C(N)NC1(C)C | 0%
10 | CC(C)CCn1c(Sc2ccc(C#N)c([N+](=O)[O-])c2)nnc1-c1ccc(Cl)cc1 | 0%
11 | Cc1n[nH]c2ccc(-c3ccc4nccc(N5CCC(N)CC5)c4c3)cc12 | 0%
12 | CCOc1ccc2c(=NN=Cc3ccccc3F)cc(C)[nH]c2c1 | 0%
13 | COc1cc(CN=C(S)NN=C(C)c2ccccn2)cc(OC)c1OC | 0%
14 | COc1ccc2c(c1)CC(C)(C)NC2CCCCCCCCC1NC(C)(C)Cc2cc(OC)ccc21 (centres undefined) | 0%
15 | CCCC(=O)c1cnc2c(OCCCc3c[nH]cn3)cccc2c1Nc1c(C)cccc1C | 3%
16 | CC[C@H](N/C(=N\c1ccc(-c2ccccc2)cc1)Nc1ccc(C#N)cc1O)c1ccccc1 | 4%
17 | COc1c(Br)cc(Br)cc1-c1ccc(CN2CC3CCC2CC3)[nH]1 | 0%
18 | CCCCCCN1CCC(NCc2ccc(Cl)cc2)CC1 | 0%
19 | COc1cc(NC(=O)c2sc(-c3ccc(Cl)cc3)cc2NC(=O)c2cccc(N(C)C)c2)ccc1OCCN1CCCC1 | 0%
20 | CCN(C1CCCCC1)S(=O)(=O)c1ccc(OC)c(N2CCN(C(=O)C(Cl)(Cl)Cl)CC2)c1 | 3%
21 | O=C(NCCCN1CCOCC1)c1cccc(Nc2nccc(Nc3ccc(Oc4ccccc4)cc3)n2)c1 | 0%
22 | CCC(=O)N(c1ccccc1)C1CCN(CCCC(NC(=O)c2cc(C(F)(F)F)cc(C(F)(F)F)c2)c2ccc(Cl)c(Cl)c2)CC1 (centres undefined) | 0%
23 | O=C(/C=C/c1ccc(-c2nc3ccc(Cl)cc3[nH]2)cc1)NC1CCN(Cc2ccccc2)CC1 | 0%

Row | Structure (SMILES) | inhibition
24 | CN(C)c1ccc(-c2csc(C(=O)NC3CCN(CCC(C)(C)C)C3)c2)cc1 (centres undefined) | 2%
25 | NC(=O)c1cccc(C(=O)Nc2cccc(-c3cccc(-c4nc5cc(F)ccc5[nH]4)c3)c2)c1 | 1%
26 | Cc1ccc(Cl)c2sc(N3CCN(C(=O)c4ccc([N+](=O)[O-])o4)CC3)nc12 | 0%
27 | O=C(c1ccc([N+](=O)[O-])o1)N1CCN(c2nc3c(F)cc(F)cc3s2)CC1 | 0%
28 | O=C(/C=C/c1ccc(I)cc1)NCCCCCN1CCC(c2c[nH]c3ccc(O)cc23)CC1 | 2%
29 | CN1CCN(CC(=O)Nc2cccc(-c3ccc(-c4nc5cc(F)ccc5[nH]4)cc3)c2)CC1 | 6%
30 | CCN(CC)CCN(CCN(CC)CC)c1ccc(-c2nc3cc(Cl)c(Cl)cc3[nH]2)cc1 | 2%
31 | Cc1ccc(-c2nc3cc(C(=O)NC4CCC(N5CCCc6ccc(C#N)cc6C5)CC4)ccc3[nH]2)cc1 (centres undefined) | 0%
32 | CN(CCc1ccccn1)Cc1ccc(-c2ccc(-c3nc4ccccc4[nH]3)s2)cc1 | 6%
33 | CC(C)(C)OC(=O)NCc1ccc(Nc2nnc(-c3cccc(C(=O)NCCC(c4ccccc4)c4ccccc4)c3)o2)cc1 | 0%
34 | FC(F)(F)c1ccc2[nH]c(-c3cccc(-c4ccc(CNCC5CCCO5)cc4)c3)nc2c1 (centres undefined) | 0%
35 | NCC1CCCN1Cc1cccc(-c2ccc(-c3nc4cc(C(F)(F)F)ccc4[nH]3)s2)c1 (centres undefined) | 0%
36 | O=c1sn(-c2csc3ccccc23)c2ccccc12 | 0%
37 | COc1cc(NC(=O)C(c2ccc(Cl)cc2)C(C)C)cc(OC)c1 (centres undefined) | 0%
38 | CC1(C)NC(N)=NC(=N)N1OCCCc1c(Cl)cccc1Cl | 3%
39 | Cn1cc(Br)c(-c2cccc(Nc3ccnc4cc(-c5nccs5)ccc34)c2)n1 | 0%
40 | CC1(C)[C@H]2CC[C@@H](CNc3nc(NCCc4c[nH]cn4)nc(Nc4ccc(Oc5ccccc5)cc4)n3)[C@@H]1C2 | 3%
41 | O=C(CC1NC(=O)c2ccccc21)Nc1ccc(-c2ccc(-c3nc4cc(C(F)(F)F)ccc4[nH]3)cc2)cc1 (centres undefined) | 0%
42 | CC(C)CNCc1ccc(-c2cccc(-c3nc4ccccc4[nH]3)c2)cc1 | 0%
43 | Cc1cc2ccccc2n1CC(=O)N1CC(C(=O)N2CCCCC2)Oc2ccccc21 (centres undefined) | 2%
44 | CC1(C)CCC(C)(C)c2c1ccc(C1CCN(CCCCNC(=O)c3ccc(-c4ccc(C#N)cc4)cc3)CC1)c2O | 7%
45 | c1cc(-c2ccc(CN3CCN(c4ccncc4)CC3)cc2)cc(-c2nc3ccccc3[nH]2)c1 | 0%
46 | FC(F)(F)c1ccc2[nH]c(-c3ccc(-c4ccc(CNCc5cnn(-c6ccccc6)n5)cc4)cc3)nc2c1 | 0%

Row | Structure (SMILES) | inhibition
47 | OCc1ccc(-c2cncc(Nc3cccc(Cl)c3)c2)cc1 | 0%
48 | CNCCNCc1ccc(-c2ccc(-c3nc4cc(F)ccc4[nH]3)s2)cc1 | 2%
49 | CC(C)CCNC(=N)Nc1ccc(OCCCCCOc2ccc(NC(=N)NCCC(C)C)cc2)cc1 | 6%
50 | CCOC(=O)c1ccc(NC(=O)Nc2cccc(-c3cccc(-c4nc5cccc(C)c5[nH]4)c3)c2)cc1 | 0%
51 | CC(=NNc1nc2ccccc2s1)c1ccccn1 | 0%
52 | Cn1cccc1C(=O)C(=O)Nc1ccc(-c2ccc(-c3nc4cc(F)ccc4[nH]3)cc2)cc1 | 0%
53 | COC(=O)c1cccc(CNCc2cccc(-c3cccc(-c4nc5cc(C(F)(F)F)ccc5[nH]4)c3)c2)c1 | 6%
54 | COc1ccc2nccc(N/N=C/c3cccc([N+](=O)[O-])c3)c2c1 | 0%
55 | CC(Cl)=CCc1c(C)nc2c(ccc3ccccc32)c1O | 8%
56 | Cc1cccc2nc(-c3ccc(-c4cccc(NC(=O)Nc5ccccc5)c4)cc3)[nH]c12 | 9%
57 | CCOc1ccc2[nH]c(C)cc(=NN=Cc3cccc(F)c3)c2c1 | 0%
58 | COc1ccc2nc3cc(Cl)ccc3c(NCCCCCCNc3c4ccc(Cl)cc4nc4ccc(OC)cc34)c2c1 | 0%
59 | c1ccc(-c2ccc(CNCc3ccc(-c4cccc(-c5nc6ccccc6[nH]5)c4)cc3)s2)nc1 | 0%
60 | CN(C)c1ccc(CN2CCCCC(NC(=O)c3cc(-c4ccccc4Cl)cs3)C2)cc1 (centres undefined) | 0%
61 | N=C(N)Nc1ccc(CCc2ccc(NC(=N)N)cc2)cc1 | 0%
62 | COc1ccc2nccc([C@@H](O)CN3CCC(NC(=O)/C=C/c4ccc5ccccc5n4)CC3)c2c1 | 1%
63 | N#Cc1ccc(N/C(=N\c2ccc(-c3ccccc3)cc2)NCCc2c[nH]c3ccccc23)c(O)c1 | 6%
64 | Cc1cccc2nc(-c3cccc(-c4ccc(CNCCNC(=O)c5ccnn5C)cc4)c3)[nH]c12 | 0%
65 | NC1CCCN(Cc2ccc(-c3ccc(-c4nc5cc(F)ccc5[nH]4)s3)cc2)C1 (centres undefined) | 1%
66 | COc1ccccc1CCNc1nc(C)cc(N[C@@H](Cc2ccccc2)C(=O)NCCOc2ccccc2)n1 | 4%
67 | O=C(Cn1c(SCc2cccc(F)c2F)cc(=O)c2ccccc21)N(CCn1ccnc1)Cc1ccc(-c2ccc(C(F)(F)F)cc2)cc1 | 0%
68 | O=C(Nc1ccc(Cn2ncc(N3CCCNCC3)c(Cl)c2=O)cc1)Nc1ccc(-c2ccccc2)cc1 | 0% and 8%
69 | O=C(OCc1ccccn1)c1nc2ccccc2[nH]1 | 0%

Row | Structure (SMILES) | inhibition
70 | O=C(NCc1cccs1)[C@H](Cc1ccccc1)Nc1ccnc(NCCc2ccccc2)n1 | 0%
71 | Cc1cc(N2CCCC2)nc(NC(=N)Nc2cccc(C(F)(F)F)c2)n1 | 1%
72 | Cn1ncc2ccc(Nc3nccc(-c4ccc5c(c4)c(N)nn5C)n3)cc21 | 0%
73 | Cn1c(Cc2ccccc2)nnc1Sc1ccc(C#N)c([N+](=O)[O-])c1 | 0%
74 | O=C(NCCN1CCCC1)c1cccc(-c2ccc(-c3nc4cc(F)ccc4[nH]3)cc2)c1 | 0%
75 | CCOc1ccc2nc3cc(NC(=O)c4ccco4)ccc3c(N)c2c1 | 0%
76 | Cc1cccc2nc(-c3ccc(-c4cccc(CN5CCN(c6ccncc6)CC5)c4)s3)[nH]c12 | 6%
77 | Cc1ccc(CN2CCN(Cc3cccc(NC(=O)c4cccs4)c3)CC2)cc1C | 2%
78 | CCN(CC)CCCC(C)Nc1c2ccccc2nc2c1ccc1ccccc12 (centres undefined) | 3%
79 | CCOc1ccccc1NC(=O)C(Sc1nc(C)cc(C)c1C#N)c1ccccc1 (centres undefined) | 0%
80 | O=C(/C=C/c1ccc(Cl)c(Cl)c1)NCCCCCN1CCC(CCNC(=O)Cc2ccc(Cl)cc2)CC1 | 0%
81 | COc1ccc(CN2CCCN(Cc3cccc(NC(=O)c4ccc(Cl)c(Cl)c4)c3)CC2)cc1 | 5%
82 | CCN(CCCN1CCCCC1)c1cc(C)nc(Nc2cccc(C(F)(F)F)c2C)n1 | 0%
83 | COc1ccc2nc3cc(Cl)ccc3c(NCCCCNc3c4ccc(Cl)cc4nc4ccc(OC)cc34)c2c1 | 6%
84 | CS(=O)(=O)NCCCNCc1cccc(-c2ccc(-c3nc4ccccc4[nH]3)s2)c1 | 6%
85 | O=C(NCc1ccc(F)cc1)Nc1ccc(-c2cccc(-c3nc4cc(C(F)(F)F)ccc4[nH]3)c2)cc1 | 3%
86 | O=C(Nc1cccc(C(F)(F)F)c1)c1ccc(S(=O)(=O)NCC2CCN(CC3CCCCC3)CC2)cc1 | 0%
87 | N[C@@H](Cc1cc(I)c(Oc2ccc(O)c(C(=O)O)c2)c(I)c1)C(=O)O | 0%
88 | CC(C)CNCc1ccc(-c2ccc(CNC3CCN(Cc4ccccc4)CC3)cc2)cc1 | 4%
89 | CC1(C)N=C(N)N=C(N)N1c1ccc(Cl)cc1 | 0%
